Source: ChEMBL document CHEMBL1961873, “Compounds: GSK PKIS; Assays: Nanosyn kinase panel” (2012)
“And” between values parts separate entries of the source, which are not always exact repeats. Identical values can stand only once.

Legend:
[1] = target: Serine/threonine-protein kinase MRCK alpha (Homo sapiens) (UniProt Q5VT25); details: at 0.1 µM
[2] = target: Serine/threonine-protein kinase MRCK alpha (Homo sapiens) (UniProt Q5VT25); details: at 1 µM
[3] = target: Serine/threonine-protein kinase MRCK beta (Homo sapiens) (UniProt Q9Y5S2); details: at 0.1 µM
[4] = target: Serine/threonine-protein kinase MRCK beta (Homo sapiens) (UniProt Q9Y5S2); details: at 1 µM
[5] = target: Ribosomal protein S6 kinase alpha-5 (Homo sapiens) (UniProt O75582); details: at 0.1 µM
Sequence of Ribosomal protein S6 kinase alpha-5 (Homo sapiens) (O75582 whole entry, looked up): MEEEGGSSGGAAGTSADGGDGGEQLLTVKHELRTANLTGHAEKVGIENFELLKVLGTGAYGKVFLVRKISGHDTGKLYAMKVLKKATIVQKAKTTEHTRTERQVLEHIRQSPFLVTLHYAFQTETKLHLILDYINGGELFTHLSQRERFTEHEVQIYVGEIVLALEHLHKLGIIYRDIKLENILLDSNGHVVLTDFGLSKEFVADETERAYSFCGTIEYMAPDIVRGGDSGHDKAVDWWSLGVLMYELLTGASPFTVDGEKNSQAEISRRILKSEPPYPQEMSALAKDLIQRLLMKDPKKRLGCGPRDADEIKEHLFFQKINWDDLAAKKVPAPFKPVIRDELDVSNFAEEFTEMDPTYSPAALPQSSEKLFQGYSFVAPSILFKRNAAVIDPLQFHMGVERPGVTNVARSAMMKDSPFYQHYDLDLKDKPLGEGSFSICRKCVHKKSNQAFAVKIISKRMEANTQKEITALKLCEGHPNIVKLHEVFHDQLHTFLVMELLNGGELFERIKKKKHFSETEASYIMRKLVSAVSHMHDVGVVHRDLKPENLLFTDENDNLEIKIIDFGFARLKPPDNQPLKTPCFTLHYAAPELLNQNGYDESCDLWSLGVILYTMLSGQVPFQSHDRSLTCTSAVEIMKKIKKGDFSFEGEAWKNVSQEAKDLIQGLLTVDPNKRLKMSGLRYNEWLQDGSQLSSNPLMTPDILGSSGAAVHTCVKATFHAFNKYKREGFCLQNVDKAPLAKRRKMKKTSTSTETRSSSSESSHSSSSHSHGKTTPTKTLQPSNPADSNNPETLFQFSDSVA

[6] = target: Ribosomal protein S6 kinase alpha-5 (Homo sapiens) (UniProt O75582); details: at 1 µM
[7] = target: Ribosomal protein S6 kinase alpha-4 (Homo sapiens) (UniProt O75676); details: at 0.1 µM
Sequence of Ribosomal protein S6 kinase alpha-4 (Homo sapiens) (O75676 whole entry, looked up): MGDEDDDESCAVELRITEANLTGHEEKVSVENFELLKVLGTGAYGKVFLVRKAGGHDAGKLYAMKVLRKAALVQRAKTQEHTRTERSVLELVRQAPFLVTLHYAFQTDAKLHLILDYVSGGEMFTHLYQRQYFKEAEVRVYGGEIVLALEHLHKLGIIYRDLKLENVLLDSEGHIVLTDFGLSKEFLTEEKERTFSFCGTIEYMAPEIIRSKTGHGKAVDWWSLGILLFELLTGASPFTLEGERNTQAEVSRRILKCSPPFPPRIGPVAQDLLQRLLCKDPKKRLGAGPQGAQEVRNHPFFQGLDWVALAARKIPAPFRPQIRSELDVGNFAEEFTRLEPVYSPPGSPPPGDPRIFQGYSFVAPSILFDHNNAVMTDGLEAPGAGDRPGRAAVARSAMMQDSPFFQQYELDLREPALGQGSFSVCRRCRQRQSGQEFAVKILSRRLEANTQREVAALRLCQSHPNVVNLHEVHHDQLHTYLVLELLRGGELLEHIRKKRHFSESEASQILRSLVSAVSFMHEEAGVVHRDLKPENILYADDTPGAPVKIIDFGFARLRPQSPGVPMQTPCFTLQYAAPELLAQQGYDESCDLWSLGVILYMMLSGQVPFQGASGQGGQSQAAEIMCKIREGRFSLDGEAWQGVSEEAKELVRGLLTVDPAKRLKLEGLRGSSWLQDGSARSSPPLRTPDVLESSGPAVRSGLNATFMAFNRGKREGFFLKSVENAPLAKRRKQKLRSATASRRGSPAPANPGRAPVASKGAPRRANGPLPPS

[8] = target: Ribosomal protein S6 kinase alpha-4 (Homo sapiens) (UniProt O75676); details: at 1 µM
[9] = target: Ribosomal protein S6 kinase beta-1 (Homo sapiens) (UniProt P23443); details: at 0.1 µM
[10] = target: Ribosomal protein S6 kinase beta-1 (Homo sapiens) (UniProt P23443); details: at 1 µM
[11] = target: T1, 3-phosphoinositide-dependent protein kinase 1 (Homo sapiens) (UniProt O15530); details: at 0.1 µM;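 further: values are mean inhibition of PDK1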
T1 sequence (whole entry): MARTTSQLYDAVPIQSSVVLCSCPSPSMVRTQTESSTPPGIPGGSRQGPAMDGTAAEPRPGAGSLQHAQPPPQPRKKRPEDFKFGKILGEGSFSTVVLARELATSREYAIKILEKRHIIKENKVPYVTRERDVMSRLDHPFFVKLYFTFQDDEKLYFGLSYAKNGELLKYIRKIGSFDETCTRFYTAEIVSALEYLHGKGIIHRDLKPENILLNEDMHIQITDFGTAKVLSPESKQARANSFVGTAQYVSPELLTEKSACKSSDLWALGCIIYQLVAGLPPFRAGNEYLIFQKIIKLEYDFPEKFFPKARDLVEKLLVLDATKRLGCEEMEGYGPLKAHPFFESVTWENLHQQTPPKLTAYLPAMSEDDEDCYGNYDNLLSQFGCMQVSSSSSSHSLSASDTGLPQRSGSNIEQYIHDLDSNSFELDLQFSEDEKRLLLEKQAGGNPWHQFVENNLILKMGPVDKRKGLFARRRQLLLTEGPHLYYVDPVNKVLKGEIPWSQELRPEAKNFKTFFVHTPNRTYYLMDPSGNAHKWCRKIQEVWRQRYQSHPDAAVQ

[12] = target: cAMP-dependent protein kinase catalytic subunit alpha (Homo sapiens) (UniProt P17612); details: at 0.1 µM
[13] = target: cAMP-dependent protein kinase catalytic subunit alpha (Homo sapiens) (UniProt P17612); details: at 1 µM
[14] = target: Protein kinase C alpha type (Homo sapiens) (UniProt P17252); details: at 0.1 µM
[15] = target: Protein kinase C alpha type (Homo sapiens) (UniProt P17252); details: at 1 µM
[16] = target: Protein kinase C beta type (Homo sapiens) (UniProt P05771); details: at 0.1 µM
Sequence of Protein kinase C beta type (Homo sapiens) (P05771 2-671 limits assumed): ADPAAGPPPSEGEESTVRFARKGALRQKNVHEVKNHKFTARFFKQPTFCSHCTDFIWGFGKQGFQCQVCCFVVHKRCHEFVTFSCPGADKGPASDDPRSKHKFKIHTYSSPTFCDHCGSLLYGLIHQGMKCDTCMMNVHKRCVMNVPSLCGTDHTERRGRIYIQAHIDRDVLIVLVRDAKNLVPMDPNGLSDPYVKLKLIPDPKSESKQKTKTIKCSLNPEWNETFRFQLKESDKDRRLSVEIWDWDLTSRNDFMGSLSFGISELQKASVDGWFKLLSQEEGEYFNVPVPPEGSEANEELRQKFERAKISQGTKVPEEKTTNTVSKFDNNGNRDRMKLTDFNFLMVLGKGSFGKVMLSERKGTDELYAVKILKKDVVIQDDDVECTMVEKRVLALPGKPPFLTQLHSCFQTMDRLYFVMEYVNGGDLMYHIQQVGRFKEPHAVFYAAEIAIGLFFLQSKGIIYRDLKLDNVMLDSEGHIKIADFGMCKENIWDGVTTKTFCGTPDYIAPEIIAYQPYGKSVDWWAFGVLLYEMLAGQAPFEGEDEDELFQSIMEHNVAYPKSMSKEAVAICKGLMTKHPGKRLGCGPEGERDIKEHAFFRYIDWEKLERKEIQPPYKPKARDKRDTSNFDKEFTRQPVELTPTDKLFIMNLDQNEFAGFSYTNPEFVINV

[17] = target: Protein kinase C beta type (Homo sapiens) (UniProt P05771); details: at 1 µM
[18] = target: Protein kinase C eta type (Homo sapiens) (UniProt P24723); details: at 0.1 µM
Sequence of Protein kinase C eta type (Homo sapiens) (P24723 whole entry): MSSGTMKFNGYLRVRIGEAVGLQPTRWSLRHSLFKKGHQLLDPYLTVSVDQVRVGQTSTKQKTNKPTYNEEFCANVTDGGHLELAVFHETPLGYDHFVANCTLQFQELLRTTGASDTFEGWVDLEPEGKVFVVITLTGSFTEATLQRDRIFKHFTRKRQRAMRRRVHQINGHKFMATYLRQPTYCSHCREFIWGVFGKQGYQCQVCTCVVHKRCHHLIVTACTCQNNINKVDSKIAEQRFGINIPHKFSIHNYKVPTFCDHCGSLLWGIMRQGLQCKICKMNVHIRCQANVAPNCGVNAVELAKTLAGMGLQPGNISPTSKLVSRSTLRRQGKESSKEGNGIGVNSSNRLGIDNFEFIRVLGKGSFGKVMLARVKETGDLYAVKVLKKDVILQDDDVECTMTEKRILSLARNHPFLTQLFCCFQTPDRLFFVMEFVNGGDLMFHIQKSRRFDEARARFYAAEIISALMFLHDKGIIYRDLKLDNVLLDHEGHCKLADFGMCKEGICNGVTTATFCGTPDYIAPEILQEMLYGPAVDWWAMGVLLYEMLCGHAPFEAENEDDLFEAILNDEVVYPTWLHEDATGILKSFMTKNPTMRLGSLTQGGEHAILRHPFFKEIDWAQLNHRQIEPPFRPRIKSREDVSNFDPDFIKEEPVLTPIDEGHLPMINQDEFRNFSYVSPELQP

[19] = target: Protein kinase C eta type (Homo sapiens) (UniProt P24723); details: at 1 µM
[20] = target: Protein kinase C gamma type (Homo sapiens) (UniProt P05129); details: at 0.1 µM;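 further: values are mean percent inhibition of PKC gamma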

Sequence of Serine/threonine-protein kinase MRCK alpha (Homo sapiens) (Q5VT25 whole entry): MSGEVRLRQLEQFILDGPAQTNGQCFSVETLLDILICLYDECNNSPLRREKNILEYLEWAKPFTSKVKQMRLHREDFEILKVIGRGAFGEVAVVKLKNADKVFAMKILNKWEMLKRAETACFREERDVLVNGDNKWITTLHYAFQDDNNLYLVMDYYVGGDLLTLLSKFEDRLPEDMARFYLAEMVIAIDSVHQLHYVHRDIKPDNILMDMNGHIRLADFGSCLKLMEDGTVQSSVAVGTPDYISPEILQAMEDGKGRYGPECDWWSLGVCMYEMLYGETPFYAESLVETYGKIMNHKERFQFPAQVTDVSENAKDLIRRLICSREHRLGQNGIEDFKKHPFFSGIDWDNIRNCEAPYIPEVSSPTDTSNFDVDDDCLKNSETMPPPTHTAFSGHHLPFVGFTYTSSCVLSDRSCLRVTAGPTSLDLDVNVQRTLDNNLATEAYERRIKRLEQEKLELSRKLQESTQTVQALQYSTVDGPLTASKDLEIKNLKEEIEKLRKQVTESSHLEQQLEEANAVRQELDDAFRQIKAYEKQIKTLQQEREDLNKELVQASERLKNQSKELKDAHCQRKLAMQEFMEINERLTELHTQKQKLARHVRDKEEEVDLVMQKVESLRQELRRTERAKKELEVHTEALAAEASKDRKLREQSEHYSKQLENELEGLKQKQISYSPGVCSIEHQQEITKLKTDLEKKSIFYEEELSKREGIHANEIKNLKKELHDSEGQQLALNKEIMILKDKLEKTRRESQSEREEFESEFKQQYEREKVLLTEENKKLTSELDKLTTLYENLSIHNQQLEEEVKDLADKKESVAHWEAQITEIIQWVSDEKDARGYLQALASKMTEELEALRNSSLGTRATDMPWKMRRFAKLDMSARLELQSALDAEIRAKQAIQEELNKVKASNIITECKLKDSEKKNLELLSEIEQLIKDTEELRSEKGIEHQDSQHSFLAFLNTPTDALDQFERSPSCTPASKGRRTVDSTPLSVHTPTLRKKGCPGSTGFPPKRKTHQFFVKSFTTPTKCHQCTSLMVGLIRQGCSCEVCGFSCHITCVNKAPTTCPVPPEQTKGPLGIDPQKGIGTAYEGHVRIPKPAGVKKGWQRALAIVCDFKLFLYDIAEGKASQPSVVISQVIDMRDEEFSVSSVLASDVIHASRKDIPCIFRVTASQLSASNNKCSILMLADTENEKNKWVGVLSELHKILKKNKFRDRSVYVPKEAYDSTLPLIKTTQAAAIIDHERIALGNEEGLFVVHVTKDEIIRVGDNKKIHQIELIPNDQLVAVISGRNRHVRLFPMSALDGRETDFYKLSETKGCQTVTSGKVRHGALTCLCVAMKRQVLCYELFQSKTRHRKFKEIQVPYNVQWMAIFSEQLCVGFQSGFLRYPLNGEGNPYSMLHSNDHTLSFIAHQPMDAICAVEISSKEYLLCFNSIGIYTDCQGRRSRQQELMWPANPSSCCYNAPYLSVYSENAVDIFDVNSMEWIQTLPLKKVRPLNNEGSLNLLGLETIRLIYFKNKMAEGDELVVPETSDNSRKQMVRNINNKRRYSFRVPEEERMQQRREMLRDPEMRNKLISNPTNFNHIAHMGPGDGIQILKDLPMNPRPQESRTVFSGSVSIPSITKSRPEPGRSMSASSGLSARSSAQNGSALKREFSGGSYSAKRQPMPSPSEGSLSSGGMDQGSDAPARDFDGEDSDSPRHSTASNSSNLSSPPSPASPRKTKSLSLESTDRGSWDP

| Structure (SMILES) | inhibition [1] | inhibition [2] | inhibition [3] | inhibition [4] | inhibition [5] | inhibition [6] | inhibition [7] | inhibition [8] | inhibition [9] | inhibition [10] | inhibition [11] | inhibition [12] | inhibition [13] | inhibition [14] | inhibition [15] | inhibition [16] | inhibition [17] | inhibition [18] | inhibition [19] | inhibition [20] |
| --- | --- | --- | --- | --- | --- | --- | --- | --- | --- | --- | --- | --- | --- | --- | --- | --- | --- | --- | --- | --- |
| NS(=O)(=O)c1ccc(N/N=C2\C(=O)Nc3cccc(CCc4ccncc4)c32)cc1 | -0.78% | -0.69% | 0.54% | 0.31% | -0.75% | -0.48% | 0.37% | 2.61% | 0.08% | -0.48% | 6.76% | 1.41% | 1.07% | 0.11% | 0.43% | -0.59% | -0.96% | -1.41% | 1.16% | -0.97% |
| O=C(Nc1n[nH]c2nnc(-c3cccnc3)cc12)C1CC1 | 2.61% | -0.69% | 0.62% | 0.7% | -1.47% | -0.64% | -0.31% | 0.76% | -0.26% | 0.25% | -0.25% | -0.44% | 0.38% | -0.19% | 2.33% | -0.7% | 0.6% | -1.43% | 2.91% | -0.5% |
| COc1ccc2ncn(-c3cc(O[C@H](C)c4ccccc4C(F)(F)F)c(C(N)=O)s3)c2c1 | -0.19% | 2.79% | 0.61% | 2.31% | -0.46% | -0.11% | 0.7% | 2.33% | 0.7% | -0.16% | 0.59% | 0.69% | 0.52% | 0.07% | 0.04% | 0.44% | 1.04% | 1.89% | 1.45% | -2.52% |
| c1cnn2ncc(-c3ccnc(NCCCN4CCOCC4)n3)c2c1 | -0.89% | -2.56% | 0.55% | 3.84% | 6.61% | 6.41% | 5.88% | 7.41% | 2.05% | 2.73% | 1.41% | 2.68% | 5.3% | 0.87% | 2.26% | 2.73% | 5.57% | 3.67% | 2.05% | 3.52% |
| N#Cc1cccc(Nc2ncc(-c3ccccc3)o2)c1 | 0.38% | 2.09% | -1.64% | -0.28% | 1.22% | 2.21% | 1% | 2.71% | -0.53% | 1.42% | 0.43% | 0.96% | 1.68% | -0.44% | 0.37% | 0.7% | 2.96% | 0.23% | 2% | -0.01% |
| CS(=O)(=O)Nc1ccc(-c2cc(-c3ccccc3)cc(C(N)=O)c2N)cc1 | -0.32% | 0.21% | 0.74% | 1.3% | 3.96% | 1.83% | -0.81% | 0.34% | -1.22% | 0.07% | -0.56% | 0.69% | -0.07% | 0.46% | 1.59% | -0.05% | -0.92% | 1.6% | 1.53% | 1.15% |
| Nc1nonc1-c1nc2cnccc2n1C1CC1 | 4.84% and 5.86% | 35.7% and 40% | 7.62% and 9.27% | 41% and 42.7% | 75.6% and 71.7% | 82.3% and 76.5% | 44.6% and 48.9% | 75.1% and 74.5% | 66.6% and 68.6% | 89.3% and 88.8% | 2.07% and 2.38% | 5.45% and 2.09% | 36.2% and 35.9% | 1.78% and -0.98% | 15.7% and 16.9% | 45% and 47.9% | 68.3% and 74.8% | 45.9% and 49.3% | 88.8% and 90.8% | 3.3% and 3.29% |
| COc1ccc(-c2nn3ncccc3c2-c2ccnc(Nc3ccc(F)c(F)c3)n2)cc1 | 0.67% | 4.1% | -0.01% | -0.11% | 3.92% | 6.45% | 3.37% | 4.5% | 1.91% | 2.58% | 0.91% | 1.99% | 3.24% | 0.39% | 1.74% | 1.53% | 5.16% | 1.15% | 7.16% | 4.72% |
| Nc1ncnc2occ(-c3ccc(NC(=O)Nc4cc(C(F)(F)F)ccc4F)cc3)c12 | 0.43% | -0.27% and 0.62% | 0.53% and -0.08% | 0.77% and -0.99% | 5.58% and -0.86% | 23.9% and 10.9% | 3.23% and -1.15% | 19.7% and 6.99% | 28.2% and 17.1% | 77.4% and 70.2% | 2.41% and -0.72% | 0.57% and -0.25% | 1.31% and -1.17% | 0.16% and -0.04% | 0.52% and -0.37% | 1.05% and -0.26% | 1.13% and 0.29% | 1.5% and 0.01% | 1.23% and -2.29% | -0.11% and -2.32% |
| COc1cc2c(cc1Nc1nc(Nc3cccc(F)c3C(N)=O)c3cc[nH]c3n1)N(C(=O)CN1CCN(C(C)C)CC1)CC2 | 6.36% | 5.12% | 0.17% | 2.33% | 1.4% | 3.93% | 1.44% | 3.9% | 2.23% | 2.83% | -0.05% | 3.63% | 2.83% | 3.39% | 1.01% | 0.6% | 3.47% | 0.59% | 1.37% | 1.36% |
| CCS(=O)(=O)c1ccc(OC)c(Nc2ncc(-c3cccc(C(C)=O)c3)o2)c1 | -0.63% | 3.28% | -1.42% | -0.03% | 2.8% | 4.68% | 0.6% | 2.7% | 1.32% | 2.57% | 0.17% | 1.47% | 1.88% | 0.74% | 0.95% | -0.44% | 3.77% | 3.76% | 3.11% | 2.68% |
| COc1cc(Nc2ncc(-c3ccccc3)o2)cc(OC)c1 | -6.08% | -1.27% | -0.81% | 0.65% | 2.3% | -0.44% | 2.85% | 2.84% | 2.08% | 3.04% | 1.45% | 1.51% | 1.67% | 1.19% | 1.72% | 0.24% | 2.31% | 4.07% | 6.3% | 0.82% |
| Cc1cc(O)cc(C)c1/C=C/c1cncc(C(=O)OC(C)(C)C)c1 | 0.35% | 1.93% | 1.45% | 2.65% | 1.89% | 3.7% | 1.86% | 3.1% | 0.44% | 0.31% | 1.42% | 1.82% | 3.63% | 0.14% | 0.77% | 0.46% | -1.03% | -1.29% | 3.71% | 3.91% |
